# AmpC detergent = inhibitors of E. coli AmpC beta-lactamase with detergent. Potency, µM (highest dose often 114 µM), for inactives: top-dose activity change, negative = inhibition, actives largely listed as inhibitors. 370,000 tested, 0.041% active. P00811. AmpC hydrolysis of nitrocefin, absorbance 480 nm, 0.01% Triton;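 further: potency means the concentration at half of the fitted maximal effect; 0% = no-compound wells and -100% = no-enzyme wells; nearly all actives have a fitted effect of over 25% in size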
# Target sequence (P00811 whole entry, looked up): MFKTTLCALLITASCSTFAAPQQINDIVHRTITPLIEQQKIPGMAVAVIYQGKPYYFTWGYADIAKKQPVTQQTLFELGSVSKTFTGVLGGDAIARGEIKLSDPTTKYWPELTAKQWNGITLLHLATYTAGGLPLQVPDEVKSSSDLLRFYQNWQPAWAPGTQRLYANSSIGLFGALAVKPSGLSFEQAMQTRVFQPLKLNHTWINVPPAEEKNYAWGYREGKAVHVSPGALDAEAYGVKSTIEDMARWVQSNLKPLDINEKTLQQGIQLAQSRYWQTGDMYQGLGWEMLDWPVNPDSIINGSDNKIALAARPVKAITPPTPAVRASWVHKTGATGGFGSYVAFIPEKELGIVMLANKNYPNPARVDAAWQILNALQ
#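 AmpC (5.3 nM in the dispensed reagent) in 20 mM phosphate pH 7.0 with 0.01% (detergent screen) or 0.0001% Triton X-100 was preincubated with compounds for 15 min at room temperature. Nitrocefin was then added from an 800 uM solution, and hydrolysis was followed at 480 nm.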
# AmpC no deterg = blocks E. coli AmpC beta-lactamase in detergent-free assay; P00811; 330,000 tested, 0.52% active; Potency, µM (highest dose often 57.1 µM), for inactives: top-dose activity change, negative = inhibition, most hits filed as inhibitors; AmpC nitrocefin hydrolysis, absorbance 480 nm, 0.0001% Triton; AID 485341;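 further: potency means the concentration at half of the fitted maximal effect; plate controls were no compound for no effect and no enzyme for full effect; nearly all actives have a fitted effect of over 20% in size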
#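 AmpC (5.3 nM in the dispensed reagent) in 20 mM phosphate pH 7.0 with 0.01% (detergent screen) or 0.0001% Triton X-100 was preincubated with compounds for 15 min at room temperature. Nitrocefin was then added from an 800 uM solution, and hydrolysis was followed at 480 nm.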
# Cycloheximide cs = counter-screen for Shiga toxin inhibitors: cycloheximide protein synthesis inhibition. cell reporter, cycloheximide protein synthesis inhibition counterscreen. 300,000 tested, 12% active. max response, %. AID 2314; in the data active means max response mostly above about 13%, no sharp cut-off; inactive means mostly below about 14%; further: read at 38.3 µM for the half of the compounds with a filed dose; 0% is about no effect
# Shiga inhibitor = blocks Shiga toxin action in Vero cells. Vero cells, Shiga toxin protein synthesis inhibition reporter. inhibition, % at 38.7 µM. 290,000 tested, 9.2% active; in the data active means inhibition mostly above about 28%, no sharp cut-off; inactive means mostly below about 43%; further: 0% is about no effect
# NS1 function inh = blocks influenza NS1 protein function; Potency, µM (titrated, usually from 46.1 µM), for the others: top-dose activity, positive = more growth; 270,000 tested, 0.4% active; calls by dose curve; further: potency means the concentration at half of the fitted maximal effect; actives are rising curves; nearly all actives have a fitted effect of over 50% in size
#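 Growth recovery, yeast-based: influenza A NS1 expressed in S. cerevisiae causes slow growth, and suppressors are detected by OD600. The parent strain without NS1 is used as positive control.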
# Numbers without * were called inactive; ? = inconclusive; · = not tested or not shown; [ ] = dose if it differs, or a comment. This excerpt belongs to a sample that is enriched for hits. Unless noted, the call rests on the fitted dose curve; in most records, active means well fitted curve in the direction sought with a large enough effect; inconclusive means small, poorly fitted or top-dose-only effect, or another doubt; inactive means no such curve, though single readings can be large; an effect the other way counts as inactive or inconclusive.
SMILES,AmpC detergent,AmpC no deterg,Cycloheximide cs,Shiga inhibitor,NS1 function inh
O=C(/C=C/c1ccccc1)NCCSCc1ccccc1Cl,0%,-28%,11*,-23,-62%
COc1ccc(CCN2CC(C(=O)N(C)CCOc3ccccc3)CCC2=O)cc1 (stereo not drawn),1%,105%,26*,22,-15%
CCOC(=O)c1c(NC(NC(=O)C(C)C)C(Cl)(Cl)Cl)sc2c1CCC2 (stereo not drawn),?,-39%,15*,35,-4%
O=C(c1cc(-c2ccc(Cl)cc2)on1)N1CCc2ccccc2C1,6%,-29%,-3,-9,-4%
Clc1ccc(OCC#CCN2CCCCCC2)cc1,?,-9%[2.29 µM],12,47*,1%
O=C(Nc1ccc(-c2nc3ccccc3s2)cc1)C1=COCCO1,-1%,-14%,40*,56*,7%
CCN1C(=O)/C(=C2\Sc3ccccc3N2CC)OC1=S,?,-11%,1,11,-3%
CCOc1ccc(CCNC(=O)COC(=O)c2cc([N+](=O)[O-])ccc2N2CCOCC2)cc1OCC,-9%,122%,-2,-11,7%
COc1ccc2cc(CCNC(=O)c3ccco3)c(=O)[nH]c2c1,-1%,-9%,58*,95*,?
O=C(NCCN1C(=O)C2C3C=CC(C3)C2C1=O)Nc1ccc(Br)cc1 (stereo not drawn),-15%,-1%,83*,65*,-5%
CC(=O)c1cccc(OCc2cc(C(=O)N(C)C(C)c3ccccn3)no2)c1 (stereo not drawn),-4%,-1%,8,17,-2%
COC(=O)C1C(=O)C=C(Nc2ccc(F)cc2)CC1c1ccc(OC)cc1 (stereo not drawn),-10%,-19%,25*,40,-4%
CCOC(=O)c1[nH]c2ccccc2c1NC(=S)Nc1cccc(C)c1C,-7%,-17%,29*,33,8%
COc1ccsc1C(=O)Nc1ccc(F)cc1F,4%,-14%,30*,31,-3%
COc1ccc2cc(C(=O)Nc3ccc(Cl)cc3)sc(=O)c2c1OC,?,-12%,1,-15,-2%
O=C(Cn1ncc2c([nH]c3ccccc32)c1=O)NCc1cccc(Cl)c1,4%,·,·,·,·
O=C(Nc1cccnc1)c1cc(-c2cccs2)on1,-10%,-20%,1,-5,-13%
COc1ccc(-n2nc([N+](=O)[O-])c(=NCc3ccc4c(c3)OCO4)n2O)cc1,-9%,-17%,55*,65*,-2%
O=C(O)Cc1cc(F)c(S(=O)(=O)N2CCN(S(=O)(=O)c3ccc4c(c3)OCCO4)CC2)cc1F,·,·,-7,-5,·
CCCCN(C(=O)c1ccc2c(c1)S(=O)(=O)N=C1CCCCCN12)c1c(N)n(CCCC)c(=O)[nH]c1=O,1%,30%,·,·,·
COc1ccc(/C=N/N=C/c2ccc(OC)cc2)cc1,-5%,-10%,25*,46,2%
CCn1c(-c2cccnc2Cl)nc2cc(Cl)c(Cl)cc21,?,48%,40*,78*,-29%
C[n+]1c(/C=C\c2ccc(O)c3ncccc23)[se]c2ccccc21,·,·,·,·,2%
CCOc1ccc(C(c2c(NC(=O)c3ccccc3)sc(C)c2C)N2CCN(C)CC2)cc1 (stereo not drawn),5%,133%,16,31*,25%
Cc1ccc(S(=O)(=O)NCCn2nc(C)nc2C)cc1,-2%,-12%,-3,-7,-1%
SMILES,AmpC detergent,AmpC no deterg,Cycloheximide cs,Shiga inhibitor,NS1 function inh
O=C(C1Cc2ccccc2CN1C(=O)c1ccccc1)N1CCN(c2ccccc2)CC1 (stereo not drawn),2%,28%,-3,22,-1%
Cc1cc(CNC(=O)Cc2c(F)cccc2Cl)nn1C,-1%,-13%,18*,34*,2%
CCCCCCCCCCCCCCCC(=O)OC[C@@H](COP(=O)([O-])OCC[N+](C)(C)C)OC(=O)CCCCCCCCCCCCCCC,·,·,7,-6,·
CCOC(=O)c1ccc2c(c1)nc(SC(C)C(=O)NCC1CCCO1)n2CC (stereo not drawn),-7%,35%,·,·,·
CC(=O)c1cccc(NC(=O)c2cnn(-c3ccccc3)c2C)c1,-2%,-13%,45*,90*,-43%
COc1ccccc1C(=O)Nc1nnc(-c2ccc3c(c2)CCCC3)o1,-10%,67%,18,39,-34%
CC1C(=O)NN=C1C(=O)N/N=C\C(Br)=C\c1ccccc1 (stereo not drawn),1%,-48%,17*,53*,·
Cc1ccc(NC(=O)c2nc[nH]c2C(=O)NCCCNC(=O)c2[nH]cnc2C(=O)Nc2ccc(C)cc2)cc1,·,-12%,·,·,·
CCCc1nn(C)c(C(=O)Nc2cccc3ccccc23)c1Cl,0%,-15%,12,36*,4%
CN1CCN(C(=O)/C=C/c2cccc(Cl)c2)CC1,-1%,6%,17*,20,10%

# Screening data from PubChem BioAssay.
